Reference: PMC5540273 (PLoS ONE, 2017)

Tests used:
Settings in all cases: concentration: 1 μM, replicates: in singlicate; n = 1
PRKCE = system: PRKCE
PRKCH = system: PRKCH
PRKCI = system: PRKCI
PRKCQ = system: PRKCQ
PRKD1 = system: PRKD1
PRKD2 = system: PRKD2
PRKD3 = system: PRKD3
PRKG1 = system: PRKG1
PRKG2 = system: PRKG2
PRKR = system: T1, PRKR
T1 construct: gene EIF2AK2
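Also: KINOMEscan kinase panel screen.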

| SMILES | %Inh (PRKCE) [%] | %Inh (PRKCH) [%] | %Inh (PRKCI) [%] | %Inh (PRKCQ) [%] | %Inh (PRKD1) [%] | %Inh (PRKD2) [%] | %Inh (PRKD3) [%] | %Inh (PRKG1) [%] | %Inh (PRKG2) [%] | %Inh (PRKR) [%] |
| --- | --- | --- | --- | --- | --- | --- | --- | --- | --- | --- |
| COc1cc(Nc2nccc(N3CCC(NC(=O)C(C)c4ccc(Cl)cc4)C3)n2)cc(OC)c1OC (stereo not shown) [GSK1379757] | 0 | 14 | 0 | 0 | 0 | 0 | 0 | 1 | 4 | 0 |
| Nc1n[nH]c2ncc(-c3ccccc3)cc12 [SB-517081] | 16 | 72 | 21 | 3 | 4 | 0 | 0 | 0 | 0 | 0 |
| Cc1ccccc1COc1cc(-n2cnc3cc(Cl)ccc32)sc1C(N)=O [GW813349] | 2 | 0 | 20 | 1 | 7 | 0 | 0 | 8 | 7 | 0 |
| CCC(=O)c1c(-c2ccccc2)c2cc(Cl)ccc2c(=O)n1Cc1cc(C(=O)NC2CC2)n(C)n1 | 20 | 0 | 0 | 41 | 0 | 3 | 0 | 0 | 0 | 0 |
| Cc1cc(Nc2nc(-c3cccc(C)n3)nc3ccccc23)ccn1 [GW872411] | 0 | 0 | 0 | 0 | 99.4 | 99.9 | 76 | 14 | 0 | 0 |
| COc1cccc(C2=C(Nc3cccc(C(=O)O)c3)C(=O)NC2=O)c1 [SB-390770] | 15 | 28 | 100 | 11 | 0 | 0 | 0 | 0 | 0 | 0 |
| CCc1nc(-c2cccc(C)c2)c(-c2ccncc2)s1 | 0 | 0 | 28 | 6 | 0 | 26 | 9 | 0 | 11 | 0 |
| CCn1c(-c2nonc2N)nc2ccccc21 [SB-693162/GW549034] | 44 | 17 | 31 | 16 | 0 | 3 | 0 | 0 | 67 | 0 |
| Fc1cccc(CSc2nnc(-c3ccc4c(c3)CCO4)o2)c1 | 0 | 0 | 3 | 15 | 0 | 12 | 0 | 0 | 26 | 0 |
| Cc1nc(N(C)[C@H]2CN(C(=O)CC#N)CC[C@H]2C)c2cc[nH]c2n1 | 0 | 8 | 9 | 10 | 0 | 1 | 66 | 2 | 0 | 5 |
| CN1C(=O)C(Nc2ccccc2)=C(c2ccccc2)C1=O [SB-300079] | 16 | 0 | 0 | 0 | 0 | 0 | 0 | 18 | 0 | 76 |
| COC(=O)c1c(-c2ccccc2)c2cc(C)ccc2c(=O)n1Cc1ccccc1 | 0 | 0 | 0 | 36 | 0 | 8 | 0 | 0 | 0 | 0 |
| COc1ccc(-n2cnc3c(N)ncnc32)cc1 [SKF-97236] | 0 | 23 | 28 | 0 | 0 | 1 | 5 | 14 | 33 | 0 |
| O=C(Nc1ccc2c(c1)OCO2)NC1CCN(c2ccnc(NCc3ccc(F)cc3)n2)CC1 [GSK1379859] | 0 | 16 | 0 | 18 | 0 | 0 | 34 | 0 | 0 | 0 |
| Nc1ncnc2c1ncn2-c1cccc(F)c1 [SKF-97560] | 3 | 0 | 22 | 20 | 0 | 10 | 9 | 0 | 10 | 0 |
| Nc1ncnc2c1ncn2-c1ccc(Cl)cc1 [AH2635] | 0 | 0 | 6 | 0 | 0 | 0 | 0 | 2 | 0 | 0 |
| Cc1ccc(-c2ccc3c(ccc4sc5c(c43)NC[C@@H](C)N=C5N(C)C)n2)cn1 | 36 | 0 | 0 | 0 | 10 | 0 | 20 | 0 | 0 | 0 |

| SMILES | %Inh (PRKCE) [%] | %Inh (PRKCH) [%] | %Inh (PRKCI) [%] | %Inh (PRKCQ) [%] | %Inh (PRKD1) [%] | %Inh (PRKD2) [%] | %Inh (PRKD3) [%] | %Inh (PRKG1) [%] | %Inh (PRKG2) [%] | %Inh (PRKR) [%] |
| --- | --- | --- | --- | --- | --- | --- | --- | --- | --- | --- |
| CCS(=O)c1ccc(-c2coc3ccc(-c4nnc(C)o4)cc23)cc1 (stereo not shown) | 0 | 0 | 0 | 14 | 0 | 0 | 0 | 21 | 9 | 0 |
| CCC(=O)c1c(-c2ccccc2)c2cc(Cl)ccc2c(=O)n1Cc1ccc(C(=O)O)cc1 | 0 | 0 | 0 | 9 | 0 | 6 | 0 | 0 | 0 | 0 |
| COc1cc(OC)cc(-c2cc3cnc(N)nc3nc2NC(=O)NC(C)(C)C)c1 | 51 | 0 | 2 | 0 | 0 | 0 | 0 | 14 | 0 | 16 |
| COc1cc(Nc2ccnc3ccc(C(F)(F)F)cc23)cc(OC)c1OC [GW577382] | 19 | 13 | 48 | 4 | 6 | 6 | 0 | 3 | 6 | 0 |
| CCC(=O)c1c(-c2ccccc2)c2cc(Cl)ccc2c(=O)n1Cc1cc(S(C)(=O)=O)n(CCC(C)(C)O)n1 | 0 | 3 | 23 | 37 | 1 | 4 | 0 | 0 | 21 | 0 |
| Cc1cccc(-c2nc(Nc3ccc4c(cnn4C)c3)c3ccccc3n2)n1 [GW876731] | 15 | 0 | 0 | 0 | 99.2 | 99.6 | 90.2 | 9 | 0 | 0 |
| COc1cc2nccc(Nc3ccc(OCc4ccc(NC(C)=O)cc4)cc3)c2cc1OC.Cl [GW440135] | 10 | 14 | 0 | 0 | 0 | 11 | 2 | 10 | 0 | 0 |
| O=C(NCCNc1ccnc(Nc2ccc(F)cc2)n1)Nc1ccc2c(c1)OCO2 [GSK1379882] | 13 | 16 | 0 | 3 | 0 | 7 | 0 | 0 | 0 | 9 |
| COC(=O)c1c(-c2ccccc2)c2cc(Br)ccc2c(=O)n1Cc1ccc(NC(=O)CCC(=O)O)cc1 | 0 | 7 | 0 | 21 | 0 | 0 | 0 | 0 | 0 | 0 |
| Nc1nc(-c2ccccc2F)c(-c2ccnc3ccccc23)s1 [GW560459] | 17 | 11 | 13 | 0 | 0 | 0 | 27 | 1 | 0 | 0 |
| CN(C)c1cc(-c2ccc3c(N)n[nH]c3c2)nc(N)n1 [GSK2219329] | 0 | 14 | 17 | 0 | 0 | 0 | 0 | 1 | 1 | 5 |
| O=C(NCc1cccs1)c1cc(C(=O)c2c(Cl)cccc2Cl)c[nH]1 [GW823670] | 9 | 0 | 0 | 0 | 35 | 3 | 13 | 0 | 0 | 0 |
| Cn1c(=O)c(F)c(Nc2ccc(I)cc2F)c2c(=O)n(OC[C@H](O)CO)cnc21 | 0 | 0 | 34 | 6 | 0 | 0 | 0 | 8 | 7 | 0 |
| CC(C)(C)c1ccc(C(=O)Nc2cn3cc(-c4ccccc4)ccc3n2)cc1 | 5 | 0 | 10 | 37 | 8 | 19 | 4 | 1 | 0 | 0 |
| COc1ccc(-c2coc3ccc(-c4nnc(SCc5cccc(C#N)c5)o4)cc23)cc1 | 0 | 0 | 0 | 31 | 0 | 23 | 0 | 0 | 21 | 0 |
| Cc1cccc(-c2cc(-c3c[nH]nc3-c3ccccn3)ccn2)c1 [GW679395] | 13 | 0 | 4 | 35 | 57 | 48 | 22 | 0 | 0 | 0 |
| Cc1c(Cn2c(C)nn3c(=O)cc(N4CCO[C@H](C)C4)nc23)cccc1C(F)(F)F [GSK2373690] | 0 | 35 | 26 | 17 | 0 | 0 | 0 | 15 | 0 | 0 |
